In PubChem BioAssay (NCATS):
Results filed as inconclusive are left out. Entries that show only a call come without a potency. Unmarked numbers belong to inactive results. The source made the active and inactive calls. Calls come from the whole dose curve; as a rule, active = well fitted inhibition curve with a large enough effect; inconclusive = small, poorly fitted or top-dose-only effect; inactive = flat fitted curve, though single readings scatter.

Experiments:
[1] = qHTS profiling for inhibitors of Plasmodium falciparum proliferation (AID 504749); for all read-outs here: nearly all actives have a fitted effect of over 60% in size; settings: P. falciparum in erythrocytes, SYBR Green DNA, 72 h; for activity, negative = inhibition: at 28.7 µM (top of the series)
How it was run: (§1)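 P. falciparum-infected erythrocytes (0.3% parasitemia, 2.5% hematocrit final) were exposed to compounds for 72 h at 37 C in 5% CO2, then lysed with SYBR Green buffer overnight at room temperature; parasite DNA fluorescence was normalized to artemisinin and DMSO controls.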

[2] = tested on: 3D7; assay: as above; settings: P. falciparum in erythrocytes, SYBR Green DNA, 72 h; series mostly up to 28.7 µM
How it was run: as §1

[3] = tested on: 7G8; assay: as above; settings: P. falciparum in erythrocytes, SYBR Green DNA, 72 h; series mostly up to 28.7 µM
How it was run: as §1

[4] = tested on: AA1029; assay: as above; settings: P. falciparum in erythrocytes, SYBR Green DNA, 72 h; series mostly up to 28.7 µM
How it was run: as §1

[5] = tested on: ATS189; assay: as above; settings: P. falciparum in erythrocytes, SYBR Green DNA, 72 h; series mostly up to 28.7 µM
How it was run: as §1

[6] = tested on: ATS95; assay: as above; settings: P. falciparum in erythrocytes, SYBR Green DNA, 72 h; series mostly up to 28.7 µM
How it was run: as §1

[7] = tested on: C2A; assay: as above; settings: P. falciparum in erythrocytes, SYBR Green DNA, 72 h; series mostly up to 28.7 µM
How it was run: as §1

[8] = tested on: CP185; assay: as above; settings: P. falciparum in erythrocytes, SYBR Green DNA, 72 h; series mostly up to 28.7 µM
How it was run: as §1

[9] = tested on: CP191; assay: as above; settings: P. falciparum in erythrocytes, SYBR Green DNA, 72 h; series mostly up to 28.7 µM
How it was run: as §1

[10] = tested on: CP192; assay: as above; settings: P. falciparum in erythrocytes, SYBR Green DNA, 72 h; series mostly up to 28.7 µM
How it was run: as §1

[11] = tested on: CP194; assay: as above; settings: P. falciparum in erythrocytes, SYBR Green DNA, 72 h; series mostly up to 28.7 µM
How it was run: as §1

[12] = tested on: AS120; assay: as above; settings: P. falciparum in erythrocytes, SYBR Green DNA, 72 h; series mostly up to 28.7 µM
How it was run: as §1
Potency is the fitted concentration of half-maximal effect.

Structure (SMILES)	activity, negative = inhibition ([1]; parasite line B) [%]	Potency [2]	Potency [3]	Potency [4]	Potency [5]	Potency [6]	Potency [7]	Potency [8]	Potency [9]	Potency [10]	Potency [11]	Potency ([1]; parasite line B)	Potency [12]	activity, negative = inhibition ([1]; parasite line A) [%]	Potency ([1]; parasite line A)
COP(=O)(OC)C(O)C(Cl)(Cl)Cl (stereo not drawn)	2.48	inactive	inactive	inactive	inactive	inactive	inactive	inactive	inactive	inactive	inactive				
C=CCOC(Cn1ccnc1)c1ccc(Cl)cc1Cl (stereo not drawn)		11.2 µM (active)	2 µM (active)	8.91 µM (active)	10 µM (active)	8.91 µM (active)					15.1 µM (active)	10 µM (active)	5.01 µM (active)		
Oc1c(Br)cc(Br)cc1Br	-0.833	inactive	inactive	inactive	inactive	inactive	inactive	inactive	inactive	inactive	inactive		inactive	0.526	
C#C[C@]1(O)CC[C@H]2[C@@H]3CCC4=CC(=O)CCC4=C3C=C[C@@]21CC		7.94 µM (active)	11.2 µM (active)			10 µM (active)			3.16 µM (active)	inactive		6.31 µM (active)			
CN1CCc2cc(Cl)c(O)cc2[C@H]2c3ccccc3CC[C@@H]21	-29.7		11.2 µM (active)				inactive			inactive					
CCCCCCCCCCCC[N+](C)(C)CCOc1ccccc1		5.01 µM (active)	3.98 µM (active)	5.01 µM (active)	8.91 µM (active)		7.08 µM (active)	7.94 µM (active)	4.47 µM (active)	9.53 µM (active)	15.1 µM (active)	5.01 µM (active)	5.01 µM (active)		3.55 µM (active)
ClC1=C(Cl)C2(Cl)C(CBr)CC1(Cl)C2(Cl)Cl (stereo not drawn)	-10.5			inactive	inactive	inactive	inactive	inactive	inactive	inactive	inactive		inactive	-10.4	
CC(C)(O)C(Cl)(Cl)Cl		2 µM (active)	0.316 µM (active)	12.6 µM (active)	3.16 µM (active)	10 µM (active)			3.16 µM (active)			12.6 µM (active)	4.47 µM (active)		11.2 µM (active)
C[C@H]1C(=O)O[C@@H]2CCN3CC=C(COC(=O)[C@](C)(O)[C@]1(C)O)[C@H]23	-1.5	inactive	inactive	inactive	inactive	inactive	inactive	inactive	inactive	inactive	inactive		inactive	-7.4	
Oc1ccc2[nH]cc(CCCCN3CC=C(c4ccccc4)CC3)c2c1			3.98 µM (active)												
